Assay outcomes from PubChem.
BJeLR lethal – kills HRASV12-expressing BJeLR cells | BJeLR (HRASV12) viability, CellTiter-Glo ATP luminescence, 48 h | inhibition, % (no concentration beside the values) | hit rate 0.17% among 300,000; in the data active means inhibition above about 50%
PrP 5UTR inh – suppresses PrP 5' UTR mRNA reporter expression. cell-based PrP 5' UTR mRNA reporter, plate reader. inhibition, % (test concentration not listed). hit rate 0.35% among 340,000. AID 488862; in the data active means inhibition above about 52%; further: 0 = median of the neutral control wells
PrPC TRFRET – cell surface PrPC inhibition, primary TR-FRET screen; P04156; AID 720596; hit rate 0.43% among 370,000; inhibition, % at 13.8 µM; TR-FRET read-out; in the data active means inhibition above about 24%; further: 0% = median of the test wells and 100% = reference compound wells
RecA splice inh – blocks M. tuberculosis RecA intein splicing; AID 2221; inhibition, % (no concentration beside the values); cell-free RecA intein splicing, fluorescence; hit rate 0.75% among 290,000; in the data active means inhibition above about 30%;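 further: 0% = vehicle wells and 100% = reference inhibitor control wells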
Target sequence (P9WHJ3 whole entry, looked up, canonical isoform): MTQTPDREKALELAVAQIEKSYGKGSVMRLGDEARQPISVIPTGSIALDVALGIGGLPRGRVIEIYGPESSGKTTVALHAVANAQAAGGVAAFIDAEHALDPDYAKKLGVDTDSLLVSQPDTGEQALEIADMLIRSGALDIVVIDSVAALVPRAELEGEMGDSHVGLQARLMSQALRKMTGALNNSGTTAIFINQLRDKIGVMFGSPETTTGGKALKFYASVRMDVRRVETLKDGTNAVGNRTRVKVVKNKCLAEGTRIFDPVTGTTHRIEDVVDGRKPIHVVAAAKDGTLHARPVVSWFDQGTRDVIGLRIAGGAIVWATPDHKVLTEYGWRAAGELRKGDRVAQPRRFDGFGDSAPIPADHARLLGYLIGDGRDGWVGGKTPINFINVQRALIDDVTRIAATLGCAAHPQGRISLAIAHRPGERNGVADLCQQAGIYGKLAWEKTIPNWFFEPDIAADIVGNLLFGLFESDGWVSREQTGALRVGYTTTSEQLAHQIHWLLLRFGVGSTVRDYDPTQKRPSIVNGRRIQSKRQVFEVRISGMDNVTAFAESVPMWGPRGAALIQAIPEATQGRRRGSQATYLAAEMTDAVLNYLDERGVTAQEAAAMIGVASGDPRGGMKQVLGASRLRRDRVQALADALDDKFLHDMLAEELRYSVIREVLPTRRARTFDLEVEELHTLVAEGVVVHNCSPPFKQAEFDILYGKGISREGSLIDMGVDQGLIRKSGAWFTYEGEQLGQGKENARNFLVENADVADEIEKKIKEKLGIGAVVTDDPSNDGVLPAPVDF
SSB-PriA inh – inhibitors of Klebsiella pneumoniae PriA binding to SSB C-terminal tail; hit rate 0.6% among 430,000; AlphaScreen SSBct-PriA binding, biotinylated peptide; inhibition, % at 33 µM; AID 1272365; in the data active means inhibition mostly above about 37%, no sharp cut-off; inactive means mostly below about 20%;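 further: plate controls were negative control peptide for no effect and reference peptide for full effect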
PfHsp40 rescue – compounds rescuing yeast from Plasmodium falciparum HSP40 toxicity; S. cerevisiae expressing PfHsp40, growth rescue, ATP luminescence; growth rescue, % at 12.5 µM; hit rate 0.68% among 340,000; in the data active means growth rescue above about 28%, passing the limit was not always enough;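 further: yeast W303a lacking pdr1 and pdr3 grown in galactose medium; growth measured after three days at 30 °C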
Starred values were filed as active, the others as inactive; . = no result given. This is a sample that favours compounds with a hit; in the whole collection about 1.9% have one here.

SMILES | BJeLR lethal | PrP 5UTR inh | PrPC TRFRET | RecA splice inh | SSB-PriA inh | PfHsp40 rescue
C=CCC[C@@H](Cc1ccc(F)cc1)C(=O)OC[C@H]1CCCN1C(=O)[C@@H](CC=C)CC(=O)N[C@H](CO)Cc1ccccc1 | . | -15 | -10 | . | -2 | 39*
Nc1ccc(OCCCc2c(N)nc(N)nc2N)cc1 | 2 | -27 | -2 | 0 | -5 | 48*
Cc1cn(CC(=O)NCCCc2ccccc2)c(=O)[nH]c1=O | . | -14 | -3 | . | -6 | 0
COc1cccc(NC(=S)NN=C2CC(C)(C)Oc3ccc(O)cc32)c1 | . | . | . | . | 40* | .
CCSc1ccc(C(=O)Nc2nnc(Cc3cccs3)o2)cc1 | . | . | . | . | 36* | .
Cc1ccc(-c2csc(NC(=O)CSc3nc4ccccc4c(=O)n3CCCN(C)C)n2)cc1 | 10 | -6 | -2 | 17 | 55* | 2
COc1cc(/C=C/c2ccc3cccc(O)c3n2)cc(OC)c1OC | 56* | -20 | -23 | 3 | -8 | 0
Cc1csc(NC(=O)C2CCN(c3ccc(-n4cccn4)nn3)CC2)n1 | . | . | . | . | -2 | .
CSC(=S)N/N=C/c1ccccc1 | -4 | -14 | -4 | -2 | . | 257*
CC(=O)Nc1cccc(NC(=O)C(=O)NCCN2CCOC(c3ccccc3)C2)c1 (stereo not drawn) | . | . | . | . | -1 | .
COC(=O)C1CCN(C2CC(=O)N(c3cc(C)cc(C)c3)C2=O)CC1 (stereo not drawn) | -8 | -14 | -1 | 0 | 1 | 45*
Cc1onc(-c2ccccc2)c1C(=O)NC(=S)NNC(=O)c1ccncc1 | 5 | -5 | -11 | -1 | -8 | 2
O=C(Nc1nnc(Cc2cccs2)o1)c1ccc(Cl)s1 | . | . | . | . | 35* | .
COc1cc(Cn2nc(-c3ccccc3)c3sc(N4CCOCC4)nc3c2=O)cc(OC)c1 | . | . | . | . | -1 | .
Cc1cc(O)c2c(c1)C(=O)C13C(=C2O)C(=O)[C@H]2[C@@H](O)[C@@H]1[C@H]1[C@H](O)[C@@H]3C(=O)C3=C(O)c4c(O)cc(C)cc4C(=O)C312 (stereo partly drawn) | . | -23 | . | . | -3 | 282*
Nc1nonc1C(=O)N/N=C/c1cc(Br)ccc1O | -5 | 4 | 4 | . | . | 168*
COc1ccc(-c2sc3ccccc3c2/C=C/c2ccc(OC)c(OC)c2)cc1 | . | -15 | -4 | . | -5 | -1
CCCCCCCCCCCC(=O)NC(C(=O)O)C(O)c1ccccc1 (stereo not drawn) | 7 | -12 | -2 | 4 | 97* | 59*
O=C(CCCCl)NC1=NN(c2ccccc2)C(=O)C1 | . | -9 | -1 | . | -1 | -1
O=C(NN=Cc1cc2c3c(c1O)CCCN3CCC2)c1ccccc1O | . | . | . | . | 78 | .
Cn1c(O)c(C=Nc2ccc(N3CCOCC3)cc2)c(=O)n(C)c1=S | -1 | -19 | 4 | -4 | -9 | 68*
COc1cccc(NC(=O)NCc2nn(C)c3c2CCCC3)c1OC | . | . | . | . | 5 | .
O=S(=O)(NCCc1ccc(N2CCCC2)cc1)c1cccs1 | . | . | . | . | 20 | .
O=C(NCc1cccnc1)c1ccc(NC(=O)c2ccc(Br)cc2)cc1 | 78* | -10 | 5 | 1 | -7 | -2
Cn1ccnc1SCC1CCN(S(=O)(=O)CCN2C(=O)CCCC2=O)CC1 | . | . | . | . | -12 | .
SMILES | BJeLR lethal | PrP 5UTR inh | PrPC TRFRET | RecA splice inh | SSB-PriA inh | PfHsp40 rescue
O=[N+]([O-])c1ccc(O)c(CSc2nnnn2-c2ccccc2)c1 | -2 | -22 | -5 | 2 | 99* | -3
COc1ccc(CN2CCN(C(C)C(=O)NC(C)c3ccc(F)cc3)CC2)cc1F (stereo not drawn) | -2 | -21 | -7 | 0 | -14 | 1
Cc1csc(CN2CCN(C(=O)Cc3ccc(F)cc3)CC2)n1 | . | . | . | . | -15 | .
COc1ccc(Cc2c(N)nc(N)nc2N)cc1 | 2 | -21 | -2 | 0 | 5 | 2
COc1cc2nc(N3CCNCC3)nc(N)c2cc1OC | 3 | -21 | 4 | -4 | 46* | 186*
COc1ccccc1/C=C1/C(=O)N(c2ccccc2)N=C1C | -4 | -11 | -2 | 58* | -7 | .
S=C(Nc1ccc2nsnc2c1)NC1CCCCC1 | 4 | -6 | -37 | 8 | -70 | 0
COC(=O)c1ccc2c(c1O)C(=O)c1ccccc1C2=O | -3 | -24 | -7 | 44* | 35 | 342*
Cc1ccc(S(=O)(=O)CCc2nnc(NC(=O)c3ccccn3)s2)cc1 | 10 | -24 | . | -1 | 85* | -1
Oc1c(C(c2ccc(Cl)cc2Cl)N2CCN(c3ccc(F)cc3)CC2)cc(Cl)c2cccnc12 (stereo not drawn) | . | . | . | . | 1 | .
CC1(C)CC(=O)C2=C(C1)OC(N)=C(C#N)C21CCN(C(=O)OCc2ccccc2)CC1 | -3 | -21 | -3 | 0 | 2 | -1
COc1ccc(C(=O)Nc2nc3c(s2)CCCC3C(=O)NCC2CCCO2)cc1 (stereo not drawn) | . | . | . | . | -13 | .
Cn1cccc(C(=O)N2CCC[C@@]3(C2)OC(=O)c2ccccc23)c1=O | . | . | . | . | -21 | .
O=S(=O)(Cc1ccco1)C1CCN(S(=O)(=O)c2ccccc2F)CC1 | . | . | . | . | 83* | .
CC(NC(=O)c1ccc([N+](=O)[O-])o1)C12CC3CC(CC(C3)C1)C2 (stereo not drawn) | -6 | -34 | -8 | 5 | 10 | -1
N[C@H]1CC(=O)N(c2ccc(F)cc2)C1 | . | . | . | . | -12 | .
CCCN1CCCc2cc(CCNC(=O)c3ccc(F)c(F)c3)ccc21 | . | . | . | . | 45 | .
Oc1c(Br)cc(Br)cc1/C=N/NC(=S)N[C@H]1CC2C=CC1C2 (stereo partly drawn) | -3 | -24 | 1 | 21 | . | 78*
COc1ccc(C=NNC(=O)c2c(Br)cnn2C)c2ccccc12 | . | . | . | . | -2 | .
CN(C)CCCNc1c2ccccc2nc2ccccc12 | 69* | . | -21 | -47 | -7 | 1
O=C(Nc1nc(-c2ccccn2)cs1)C1(n2cnnn2)CCCCC1 | . | . | . | . | 158* | .
CCCc1nnsc1C(=O)NC[C@H](OC)c1ccccc1Cl | . | . | . | . | -9 | .
CN(C)C1(CN=Cc2cc(Cl)cc([N+](=O)[O-])c2O)CCCCC1 | -6 | -18 | -13 | 8 | -17 | 42*
Cc1ccc(C(c2ccc(C)o2)c2cccc([N+](=O)[O-])c2O)o1 | -2 | -21 | -7 | 13 | 45* | 1
Cc1onc(C(=O)N2CCN(C(c3ccccc3)c3ccccc3)CC2)c1[N+](=O)[O-] | 75* | -7 | 3 | 1 | 19 | 1
Clc1cccc(N/N=C(\Cc2nc3ccccc3[nH]2)c2ccccc2)c1 | -28 | -1 | 7 | 21 | . | 426*
